Assay results: PubChem BioAssay
The source made the active and inactive calls.

Assays:
[1] = optical density shifts of acrAB sulA E. coli – strain DRC41, OD650, 48 h, E. coli filamentation inducer project, primary screen (AID 1152); settings: higher = more signal, called active from +8 up or from −8 down;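 further: E. coli MC1000 strain DRC41 lacking acrAB efflux pump and sulA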
[2] = probe aLefty1 binding on compound microarray – biochemical, small-molecule microarray, 635/667 nm fluorescence, primary screen (AID 1153); settings: higher = more signal;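 further: score merges spot fluorescence with signal-to-noise ratio from the scanned slide images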
[3] = plasmodial surface anion channel blockers, osmotic lysis – cell-based, P. falciparum Indochina, OD700, 1 h, primary screen (AID 1154); settings: P. falciparum Indochina infected RBC osmotic lysis, higher = more signal, called active from +8 up or from −8 down
[4] = plasmodial surface anion channel blockers, osmotic lysis – cell-based, P. falciparum Indochina, OD700, 2 h, primary screen (AID 1155);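 further: lysis reports solute entry through the parasite surface anion channel PSAC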; settings: P. falciparum Indochina infected erythrocytes, higher = more signal, called active from +8 up or from −8 down
[5] = changes in parasitized red cell lysis, either direction – P. falciparum Indochina, OD700, 3 h, PSAC antagonist project, primary screen (AID 1156); settings: P. falciparum-infected erythrocytes, osmotic lysis, higher = more signal, called active from +8 up or from −8 down
[6] = plasmodial surface anion channel blockers, osmotic lysis – cell-based, P. falciparum Indochina, OD700, 18 h, primary screen (AID 1157); settings: P. falciparum Indochina infected erythrocytes, osmotic lysis OD700, 18 h; higher = more signal, called active from +8 up or from −8 down
[7] = S6 kinase pathway phospho-S6 level changes – cell-based, A549, cytoblot, luminescence, serum-stimulated, primary screen (AID 1158); settings: 5 h, higher = more signal;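 further: serum-stimulated A549 lung adenocarcinoma cells; signal is phosphorylated S6 detected by cytoblot immunostaining with HRP secondary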
[8] = target: NADPH oxidase 2 (Homo sapiens) (UniProt P04839); assay: compounds shifting NOX2 Amplex Red fluorescence – cell-based, HEK293-NOX2, PMA-stimulated, NOX inhibitor project, primary screen (AID 1159); settings: 45 min, higher = more signal, called active from +8 up or from −8 down; further: test concentration not given here
[9] = target: NADPH oxidase 4 (Homo sapiens) (UniProt Q9NPH5); assay: compounds shifting NOX4 Amplex Red fluorescence – cell-based, HEK293-NOX4, tetracycline-induced, NOX inhibitor project, primary screen (AID 1160); settings: HEK293-NOX4, Amplex Red H2O2 fluorescence, 45 min; higher = more signal, called active from +8 up or from −8 down
[10] = target: NADPH oxidase 5 (Homo sapiens) (UniProt Q96PH1); assay: compounds shifting NOX5 Amplex Red fluorescence – cell-based, HEK293-NOX5, NOX inhibitor project, primary screen (AID 1161); settings: HEK293-NOX5, ionomycin, 45 min, higher = more signal
[11] = compound effects on lung adenocarcinoma cell viability – A549, calcein-AM fluorescence, 48 h, basal, profiling panel (AID 1162); settings: higher = more signal; further: test concentration not given here
[12] = compound effects on differentiated 3T3-L1 adipocyte viability – cell-based, 3T3-L1 adipocytes, calcein-AM fluorescence, 48 h, basal, profiling panel (AID 1163); settings: 3T3-L1 adipocytes viability, higher = more signal; further: test concentration not given here
[13] = compound effects on hepatocellular carcinoma cell viability – HepG2, calcein-AM fluorescence, 48 h, basal, profiling panel (AID 1164); settings: higher = more signal; further: test concentration not given here
[14] = compound effects on multiple myeloma cell viability – MM1S, calcein-AM fluorescence, 48 h, basal, profiling panel (AID 1165); settings: higher = more signal;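 further: viability of MM1S multiple myeloma cells under basal unstimulated conditions; test concentration not given here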
[15] = calcein-AM signal in unstimulated myeloma cells – cell-based, calcein-AM fluorescence, 48 h, PK04 Diversity Set, profiling panel (AID 1166); settings: RPMI8226 myeloma viability, higher = more signal;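 further: cells grown under basal conditions without added stimulus; test concentration not given here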
[16] = JC-1 mitochondrial signal, unstimulated HepG2 cells – cell-based, JC-1 fluorescence, 24 h, 100 nL compound, profiling panel (AID 1167); settings: HepG2 mitochondrial potential, higher = more signal; further: test concentration not given here
[17] = JC-1 mitochondrial signal, unstimulated adipocytes – cell-based, JC-1 fluorescence, 3T3-L1 adipocytes, 24 h, 100 nL compound, profiling panel (AID 1168); settings: JC-1 mitochondrial fluorescence, higher = more signal, called active from +8 up or from −8 down; further: test concentration not given here
[18] = JC-1 mitochondrial signal, unstimulated myeloma cells – cell-based, JC-1 fluorescence, RPMI8226, 24 h, 100 nL compound, profiling panel (AID 1169); settings: JC-1 mitochondrial potential fluorescence, higher = more signal; further: test concentration not given here
[19] = JC-1 mitochondrial signal, unstimulated MM1S myeloma – cell-based, JC-1 fluorescence, 24 h, 100 nL compound, profiling panel (AID 1170); settings: MM1S mitochondrial potential, higher = more signal; further: test concentration not given here
[20] = resazurin metabolic signal in A549 cells – cell-based, resazurin fluorescence, 24 h, PK04 Diversity Set, profiling panel (AID 1171); settings: A549 viability, higher = more signal, called active from +8 up or from −8 down; further: test concentration not given here

Sequence of NADPH oxidase 2 (Homo sapiens) (P04839 whole entry, looked up): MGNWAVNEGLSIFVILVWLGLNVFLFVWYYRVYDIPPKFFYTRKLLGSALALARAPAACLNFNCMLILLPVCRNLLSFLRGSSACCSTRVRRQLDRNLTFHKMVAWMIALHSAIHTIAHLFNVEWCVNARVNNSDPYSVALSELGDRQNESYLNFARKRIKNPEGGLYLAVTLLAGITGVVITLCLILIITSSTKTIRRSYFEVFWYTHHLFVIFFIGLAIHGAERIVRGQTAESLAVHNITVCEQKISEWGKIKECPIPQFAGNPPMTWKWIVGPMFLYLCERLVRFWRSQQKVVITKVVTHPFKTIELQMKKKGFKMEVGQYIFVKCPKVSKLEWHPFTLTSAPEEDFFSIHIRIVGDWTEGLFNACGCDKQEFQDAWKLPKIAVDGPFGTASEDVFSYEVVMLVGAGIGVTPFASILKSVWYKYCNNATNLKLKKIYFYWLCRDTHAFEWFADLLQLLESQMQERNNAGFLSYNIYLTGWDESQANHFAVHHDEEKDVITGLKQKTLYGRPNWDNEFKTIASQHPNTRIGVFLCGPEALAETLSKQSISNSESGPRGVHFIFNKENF
Sequence of NADPH oxidase 4 (Homo sapiens) (Q9NPH5 whole entry, looked up): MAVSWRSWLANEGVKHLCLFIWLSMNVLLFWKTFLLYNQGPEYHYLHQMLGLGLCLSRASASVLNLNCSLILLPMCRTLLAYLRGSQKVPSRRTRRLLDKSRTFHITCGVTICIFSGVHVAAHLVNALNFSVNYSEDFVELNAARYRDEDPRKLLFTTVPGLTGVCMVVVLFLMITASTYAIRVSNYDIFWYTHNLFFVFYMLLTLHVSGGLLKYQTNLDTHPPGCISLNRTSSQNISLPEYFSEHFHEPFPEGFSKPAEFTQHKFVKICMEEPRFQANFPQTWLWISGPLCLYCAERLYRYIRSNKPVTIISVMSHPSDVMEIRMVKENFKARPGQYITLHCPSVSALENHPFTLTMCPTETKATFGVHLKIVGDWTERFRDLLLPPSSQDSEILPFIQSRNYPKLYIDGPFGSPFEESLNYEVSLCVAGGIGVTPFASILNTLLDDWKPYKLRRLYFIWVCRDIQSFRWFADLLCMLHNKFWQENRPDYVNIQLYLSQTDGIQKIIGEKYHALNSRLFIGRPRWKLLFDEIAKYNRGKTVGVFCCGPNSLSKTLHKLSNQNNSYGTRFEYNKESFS
Sequence of NADPH oxidase 5 (Homo sapiens) (Q96PH1 whole entry, looked up): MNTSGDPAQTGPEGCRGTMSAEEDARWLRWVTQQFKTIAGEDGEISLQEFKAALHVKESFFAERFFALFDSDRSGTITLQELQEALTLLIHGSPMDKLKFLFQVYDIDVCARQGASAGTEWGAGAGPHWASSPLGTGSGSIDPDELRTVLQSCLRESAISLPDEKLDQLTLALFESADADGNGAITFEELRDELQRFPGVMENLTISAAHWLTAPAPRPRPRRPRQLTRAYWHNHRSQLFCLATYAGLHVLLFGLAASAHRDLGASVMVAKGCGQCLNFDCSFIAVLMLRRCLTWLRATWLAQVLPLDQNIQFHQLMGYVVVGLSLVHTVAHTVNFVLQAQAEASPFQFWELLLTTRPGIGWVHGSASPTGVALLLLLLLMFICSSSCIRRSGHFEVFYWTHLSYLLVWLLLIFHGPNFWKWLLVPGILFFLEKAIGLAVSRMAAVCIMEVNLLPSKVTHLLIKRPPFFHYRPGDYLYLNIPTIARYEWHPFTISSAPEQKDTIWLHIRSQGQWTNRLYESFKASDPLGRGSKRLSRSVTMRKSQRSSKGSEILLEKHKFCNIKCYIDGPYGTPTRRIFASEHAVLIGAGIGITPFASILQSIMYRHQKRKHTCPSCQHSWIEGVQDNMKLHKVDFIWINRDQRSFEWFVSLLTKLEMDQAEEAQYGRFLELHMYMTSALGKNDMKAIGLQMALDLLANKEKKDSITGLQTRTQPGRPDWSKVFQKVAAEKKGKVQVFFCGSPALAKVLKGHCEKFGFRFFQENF

Structure (SMILES)	z-score [1]	composite z-score [2]	z-score [3]	z-score [4]	z-score [5]	z-score [6]	z-score [7]	z-score [8]	z-score [9]	z-score [10]	z-score [11]	z-score [12]	z-score [13]	z-score [14]	z-score [15]	z-score [16]	z-score [17]	z-score [18]	z-score [19]	z-score [20]
CCCC1(C(=O)OC)C=C2C(=C(c3ccccc3)C(=O)C2C)CN1 (stereo not given)	-1.23 (inactive)	0.51	2.2 (inactive)	0.194 (inactive)	0.923 (inactive)	0.324 (inactive)	-0.267	-0.2 (inactive)	-2.64 (inactive)	-2.63	-1	-0.446	-0.5	0.136	-1.14	0.0027	-1.23 (inactive)	-0.198	-0.949	-0.42 (inactive)
CCCNC(=O)[C@@]1(Sc2ccc(C)cc2)CC(=O)N(Cc2ccccc2C(F)(F)F)[C@@H]1c1ccc(CO)cc1I	0.0676 (inactive)	0.0999	5.14 (inactive)	0.0162 (inactive)	0.378 (inactive)	-1.95 (inactive)	2.26	0.781 (inactive)	-2 (inactive)	-0.0781	-0.567	1.12	-1.14	-2.3	-2.56	-0.453	-1.02 (inactive)	-0.355	-1.78	0.821 (inactive)
C=CCN1Cc2ccccc2[C@@H]2OC(c3ccc(OCCCO)cc3)=N[C@]2(CCS(=O)(=O)c2ccccc2)C1=O	0.576 (inactive)	0.415	27.2 (active)	20.3 (active)	2.26 (inactive)	3.22 (inactive)	-0.0454	-1.38 (inactive)	0.827 (inactive)	0.0284	-0.251	0.771	0.574	-1.12	-0.664	-0.187	-0.303 (inactive)	-1.06	-0.181	0.315 (inactive)
C=C(/C(=C/C[C@H](OC(C)=O)c1ccc(OCCO)cc1)c1cc(C(=O)OC)ccc1OC)C(C)C	0.759 (inactive)	0.0844	19.2 (active)	4.38 (inactive)	3.26 (inactive)	1.36 (inactive)	0.31	0.864 (inactive)	0.217 (inactive)	-1.42	1.32	0.0952	0.861	-3.04	-2.43	2.82	-0.0331 (inactive)	-0.669	-0.631	1.05 (inactive)
CCOC(=O)C[C@H]1[C@H](OC(=O)c2cc3ccccc3oc2=O)[C@@H](NC(=O)CC(C)C)c2cc(OCCCO)ccc2N1C(=O)c1ccccc1	2.61 (inactive)	-0.0601	0.522 (inactive)	-1.18 (inactive)	0.71 (inactive)	-2.17 (inactive)	1.96	-0.403 (inactive)	0.0665 (inactive)	0.622	-0.276	1.52	0.314	0.117	-0.0793	1.14	0.9 (inactive)	-0.882	0.915	-1.33 (inactive)
CC(C)CNC(=O)[C@@]1(Cc2ccccc2I)c2ccccc2C(=O)N(Cc2ccccc2C(F)(F)F)[C@H]1c1ccc(CO)cc1	0.0655 (inactive)	-0.103	1.23 (inactive)	0.161 (inactive)	0.649 (inactive)	0.525 (inactive)	-0.146	0.285 (inactive)	0.0405 (inactive)	0.401	-0.942	-0.716	-0.0693	-0.722	-0.548	0.081	0.752 (inactive)	-0.844	-0.167	-0.328 (inactive)
NCCCCCNC(=O)[C@H]1C[C@H]2C(=O)N[C@@H](Cc3ccccc3)C(=O)N2[C@H]1c1cccc(OCCO)c1	0.545 (inactive)	1.17	3.99 (inactive)	0.812 (inactive)	-0.685 (inactive)	0.325 (inactive)	-0.136	1.38 (inactive)	0.875 (inactive)	0.434	1.15	-0.14	1.19	0.079	0.226	0.96	-0.67 (inactive)	-0.288	0.948	1.35 (inactive)
CN(C)CCCCCCNC(=O)[C@@H]1C[C@@H]2C(=O)N[C@@H](CCCC[N+](C)(C)C)C(=O)N2[C@@H]1c1ccc(O)cc1	-0.3 (inactive)	-0.612	1.59 (inactive)	-0.375 (inactive)	-0.604 (inactive)	0.0077 (inactive)	-0.607	-1.47 (inactive)	-0.773 (inactive)	-1.4	-0.974	0.334	-0.646	-1.51	0.131	-0.108	-0.302 (inactive)	0.185	-0.313	-0.994 (inactive)
CC(C)N1CC=CC23O[C@@H]4C=CCOC(=O)[C@@H]4[C@H]2C(=O)N(CCCCCO)[C@@H]3C1=O (stereo not given in full)	2.79 (inactive)	0.19	0.641 (inactive)	0.0869 (inactive)	0.204 (inactive)	0.236 (inactive)	1.73	0.865 (inactive)	0.225 (inactive)	1.44	0.522	1.45	-1.25	1.01	0.512	-0.448	-0.709 (inactive)	0.565	-0.41	0.0829 (inactive)
